# KLF5 inh = suppresses KLF5 promoter-driven expression. DLD-1 KLF5 promoter-luciferase reporter, luminescence. inhibition, % at 5 µM. hit rate 0.23% among 290,000. AID 1700;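 active = inhibition above a per-plate limit of that plate's mean compound inhibition plus 3 SD, cut at about 60% in these data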;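 also: 0% = DMSO wells and 100% = LY294002 at 200 µM; higher means less KLF5 promoter-driven luciferase light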
# Wee1 stabilizer = human Wee1 degradation inhibition, primary screen. P30291. HeLa Luc-Wee1K328M stability, luciferase luminescence; 100% = proteasome inhibitor MG132 effect. reporter increase, % at 5 µM. hit rate 1.2% among 220,000. AID 1321;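 active = activation above the mean of all tested compounds plus 3 SD, set per screening run, cut at about 8.8% in these data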;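 also: cells exposed to compound for 20 h before luminescence read; 0% = DMSO alone and 100% = MG132 at 30 µM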
# Target sequence (P30291 whole entry K328M): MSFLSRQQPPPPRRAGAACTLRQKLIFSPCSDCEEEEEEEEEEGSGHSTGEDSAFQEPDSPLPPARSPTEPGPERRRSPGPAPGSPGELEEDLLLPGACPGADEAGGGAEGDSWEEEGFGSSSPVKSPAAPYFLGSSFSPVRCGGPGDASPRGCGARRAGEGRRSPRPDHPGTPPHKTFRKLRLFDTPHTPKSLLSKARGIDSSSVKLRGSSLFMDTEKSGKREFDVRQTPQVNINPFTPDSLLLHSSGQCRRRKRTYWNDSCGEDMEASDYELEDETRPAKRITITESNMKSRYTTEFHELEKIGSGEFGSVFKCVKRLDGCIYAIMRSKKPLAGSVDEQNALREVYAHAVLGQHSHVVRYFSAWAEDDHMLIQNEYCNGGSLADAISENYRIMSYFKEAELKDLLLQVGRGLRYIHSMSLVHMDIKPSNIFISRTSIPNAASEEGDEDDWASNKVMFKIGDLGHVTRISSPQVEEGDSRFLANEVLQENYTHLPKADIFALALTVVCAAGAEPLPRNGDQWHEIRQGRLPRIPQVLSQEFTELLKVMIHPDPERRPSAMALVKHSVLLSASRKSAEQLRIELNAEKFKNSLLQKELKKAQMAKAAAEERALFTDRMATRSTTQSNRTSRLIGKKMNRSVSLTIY
# HIF activator = HIF pathway transcriptional activation; U2OS HRE-luciferase reporter, luminescence; normalized: DMSO 0%, desferrioxamine 100%; AID 1910; hit rate 0.32% among 300,000; activation, % at 7.5 µM (by protocol);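 active = mean activation of at least 10% of the iron chelator positive control signal, with at least half of replicates also reaching 10%; inconclusive = mean and replicate majority disagree about reaching 10%; inactive = mean and most replicates under 10%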
# aSyn UTR inh = 5' untranslated region of α-synuclein, MLPCN primary screen | alpha-synuclein 5'UTR reporter, inhibitor activity | inhibition, % (tested at 7.5 µM) | hit rate 0.82% among 300,000; in the data active = inhibition above about 60%; inconclusive = no clear call, values can overlap the other calls;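 also: H4 neuroglioblastoma cells stably carrying SNCA 5'UTR luciferase fusion; 0% = DMSO wells and 100% = positive control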
# Platelet DG rel = modulates dense granule release in human platelets; human platelet-rich plasma, SFLLRN dense granule ATP release, luminescence; inhibition, %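 (compounds screened at 7.5 µM in platelet-rich plasma)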; hit rate 0.22% among 300,000; AID 1663;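 active = mean replicate score, as percent of positive control, at or above 50; inconclusive = mean below 50 but at least one replicate at or above 50; inactive = mean and every replicate below 50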
# An asterisk follows results filed as active; ? = inconclusive; nt = no result shown. Most compounds without a hit are left out; they make up all but 2.1% or so of the library.
SMILES,KLF5 inh,Wee1 stabilizer,HIF activator,aSyn UTR inh,Platelet DG rel
Cc1nc(Nc2cnc(/C=C/c3cc(C(=O)Nc4cccc(C(F)(F)F)c4)ccc3C)cn2)cc(N2CCNCC2)n1,-5.5,nt,-7.4,81.2*,-12.0
CN(CC(=O)Nc1cccc(S(=O)(=O)N2CCOCC2)c1)CC(=O)Nc1ccc(Cl)c(C(F)(F)F)c1,nt,nt,0.3,-7.9,-0.5
CC(=O)c1cccc(NC(=O)c2cccc(NC(=O)c3ccco3)c2)c1,-24.8,nt,-0.7,8.1,-0.9
O=C(COC(=O)C1CC(O)CN1S(=O)(=O)c1ccc(Cl)cc1)c1cccc(Cl)c1 (centres undefined),-2.9,0.5,-0.8,6.9,7.2
COc1ccc(NC(=O)Cn2nnc(-c3ccccc3NS(=O)(=O)c3ccc(OC)cc3)n2)cc1,74.6*,0.4,-0.6,106.5*,-13.0
CCOC(=S)SCC(=O)Nc1nc(-c2ccc(Br)cc2)cs1,-19.4,2.2,0.9,69.9*,0.3
COc1ccccc1CNC(=O)CCC(=O)N1Cc2cccc(OC)c2Oc2ncccc21,-11.4,nt,nt,8.1,4.2
Cc1ccc(-c2cn3cccc(C)c3n2)cc1,-93.1,9.8*,-1.5,-75.3,10.2
CCN1CCN(C2=C(NS(=O)(=O)c3ccc(NC(C)=O)cc3)C(=O)c3ccccc3C2=O)CC1,-5.3,nt,-0.4,-3.1,10.4
CCOc1ccccc1N1CC(C(=O)N(Cc2nnc(-c3ccccc3Cl)o2)C2CC2)CC1=O (centres undefined),nt,nt,0.1,6.5,18.6
COCCNC(=O)Cn1cc(C(=S)N2CCOCC2)c2ccccc21,-0.6,9.8*,0.2,22.3,4.4
Cc1cc(N2CCN(c3ccccc3)CC2)nc(-c2ccccc2)n1,-10.8,-3.4,-2.7,-28.5,-1.0
Cc1nn(CC(=O)Nc2ccc(Cl)cc2Cl)c(=O)c2ccccc12,-4.3,nt,0.0,10.4,2.8
COc1ccccc1C/C(N)=N/O,-23.0,-2.6,204.1*,27.6,1.0
COC(=O)c1ccccc1NC(=O)COc1ccccc1,-17.9,13.0*,0.2,-24.7,-4.1
CCOc1ccccc1CNC(=O)c1ccc(NC(=O)C2=C(C)OCCS2)cc1,2.5,nt,-0.1,28.5,20.5
Cc1ccc2nc(C(C)O)[nH]c2c1 (centres undefined),-1.1,9.5*,0.7,-11.8,-8.4
O=C(NCc1ccccc1OC(F)(F)F)C1CCC(=O)N(CCc2ccccn2)C1 (centres undefined),-20.3,nt,-0.4,-4.2,-13.4
Cc1ccc(NC(=O)Nc2ccc(Cl)c(Cl)c2)nc1,-161.2,nt,3.3,-89.8,22.0
CN1OC2C(=O)N(c3ccccc3)C(=O)C2C1c1ccc(F)cc1 (centres undefined),-8.0,16.7*,0.1,16.0,-5.2
Cc1c(CCC(=O)O)c(=O)oc2cc3oc4c(c3cc12)CCCC4,-15.3,1.2,-2.5,68.0*,0.7
COc1ccc(/C=C/C(=O)N2CCC(c3ccccc3)C2)cc1 (centres undefined),-64.8,-0.3,0.3,-25.2,-5.2
Cc1c(Br)c(C(=O)NNC(=O)c2ccc(C(C)(C)C)cc2)nn1C,-62.8,-1.0,4.1,-41.0,0.6
COc1ccc(OC)c(NC(=O)CSc2nncc(=O)n2N)c1,-35.0,nt,-0.2,-1.0,-6.7
COc1ccc(CCNCC(O)Cn2c3ccccc3c3ccccc32)cc1OC (centres undefined),-22.3,-2.6,-5.9,119.7*,4.0
SMILES,KLF5 inh,Wee1 stabilizer,HIF activator,aSyn UTR inh,Platelet DG rel
CC(C)C(=O)N1CCN(C2=NS(=O)(=O)c3ccccc32)CC1,-29.0,-0.9,nt,nt,nt
CCOc1cc(CNc2ccc3c(c2)OCCO3)cc(Br)c1OC,50.3,1.2,1.5,95.4*,5.5
O=C(CN1C(=O)COc2ccccc21)NCCCN1CCCCC1,-20.5,nt,-0.2,-15.6,-9.7
O=C(CCCCCNC(=O)c1ccccc1Br)N=Nc1c(O)[nH]c2ccccc12,-19.3,1.1,0.8,6.7,4.7
COCCN(C(=O)COC(=O)CCc1nc2ccccc2s1)c1c(N)n(Cc2ccccc2)c(=O)[nH]c1=O,-36.4,nt,0.1,-2.5,52.1*
Cc1cc(NC(=O)c2cc(-c3ccccn3)nc3ccc(Br)cc23)no1,-7.6,nt,0.5,43.5,2.0
Cc1ccc(C2=NOC(=O)/C2=C\c2ccccc2)cc1,nt,nt,31.2*,-22.4,-2.5
CC1(C)CC(=O)C=C(NCc2cccnc2)C1,-29.2,9.3*,0.2,5.5,-9.9
